Screens from PubChem BioAssay.
ELG1 genotoxic: induces genotoxicity in HEK293T cells with luciferase-tagged ELG1 | HEK293T ELG1-luciferase reporter, luminescence, 16 h | Potency, µM (doses to about 46 µM), inactives show at the highest dose activity change, positive = activation, actives largely listed as activators | 330,000 compounds, 1.3% hits; note: % of control where 0% means no effect; nearly all actives have a fitted effect of over 60% in size
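DMSO vehicle served as control against compound-treated ELG1-luciferase HEK293T cells; exposure lasted 16 hr at 37 °C and 5% CO2, followed by ONE-Glo luminescence detection after 30 min.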
SMN2 splice up: increases expression of the SMN2 splice variant; HEK293 SMN2-luciferase splicing reporter, luminescence, 30-36 h; Potency, µM (top dose mostly 46.1 µM), inactives show at the highest dose activity change, positive = activation, usual class: activators; 210,000 compounds, 2.8% hits; note: % of control where 0% means no effect; nearly all actives have a fitted effect of over 55% in size
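HEK293 cells carry an SMN2 minigene-luciferase reporter in which exon 7 inclusion puts luciferase in frame. Cells were seeded at 2000 cells/well, attached for 10-12 hours, then exposed to compounds for 30-36 hours at 37C before ONE-Glo luminescence.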
Rab9 promoter act: activators of Rab9 promoter; 320,000 compounds, 2.8% hits; Huh7 Rab9 promoter-luciferase reporter, luminescence, 24 h; AID 485297; Potency, µM (titrated, usually from 9.22 µM), for inactives: at the top dose activation, negative = inhibition, most hits filed as activators; note: % of control where 0% means no effect; nearly all actives have a fitted effect of over 60% in size
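Measured in stably transfected Huh7 cells bearing a Rab9 promoter–luciferase construct: 24 h compound treatment at 37 °C, followed by luminescence detection.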
NPC1 promoter act: activators of NPC1 promoter | 320,000 compounds, 2.4% hits | Potency, µM (series often up to 9.22 µM), without a hit: at the top dose activation, hits mostly activators | AID 485313 | Huh7 NPC1 promoter luciferase reporter, 24 h; note: % of control where 0% means no effect; nearly all actives have a fitted effect of over 60% in size
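Stably transfected Huh7 (NPC1 promoter→luciferase), 1500 cells/well in Opti-MEM + 10% FBS, 2 h settle, then compound 24 h at 37 °C. Luminescence after 10 min with Amplite reagent.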
FLuc counter: counter-screen for miR-21 project: firefly luciferase inhibitors or activators; P08659; purified FLuc, Km substrates, luminescence inhibition; Potency, µM (series often up to 57.5 µM), inactives show at the highest dose activity change, negative = inhibition, hits mostly inhibitors; 360,000 compounds, 6.9% hits;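 note: plate controls were vehicle for no effect and reference inhibitor for full effect; nearly all actives have a fitted effect of over 55% in size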
Target sequence (P08659 whole entry, looked up): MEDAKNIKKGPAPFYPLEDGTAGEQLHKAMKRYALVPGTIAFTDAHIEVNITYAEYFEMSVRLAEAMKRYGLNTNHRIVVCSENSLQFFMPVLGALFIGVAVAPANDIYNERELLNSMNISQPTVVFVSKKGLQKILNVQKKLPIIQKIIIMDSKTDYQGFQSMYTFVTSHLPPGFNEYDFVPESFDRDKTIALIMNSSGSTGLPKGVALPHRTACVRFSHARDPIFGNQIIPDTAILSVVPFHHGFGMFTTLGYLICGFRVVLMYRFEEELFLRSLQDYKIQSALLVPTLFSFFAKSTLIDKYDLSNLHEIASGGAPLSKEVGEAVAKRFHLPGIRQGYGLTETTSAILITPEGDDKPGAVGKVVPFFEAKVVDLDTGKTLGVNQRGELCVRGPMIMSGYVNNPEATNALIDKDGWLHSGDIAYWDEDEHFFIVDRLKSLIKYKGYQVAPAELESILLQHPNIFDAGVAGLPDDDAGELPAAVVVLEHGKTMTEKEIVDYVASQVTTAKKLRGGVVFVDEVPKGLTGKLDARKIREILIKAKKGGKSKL
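Purified P. pyralis luciferase, 10 nM final, with Km-level 10 uM D-luciferin and 10 uM ATP in 50 mM Tris acetate pH 7.5, 10 mM Mg acetate, 0.01% Tween-20, 0.05% BSA; 6-point qHTS titration about 60 µM downward; luminescence read.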
Active calls of the source: *; ? = inconclusive; nt = no result shown; [ ] = dose if it differs, or a comment. The list is not random: actives were taken first. Their share in the collection is about 7.5%. Calls come from the whole dose curve; as a rule, active = well fitted curve in the direction sought with a large enough effect; inconclusive = small, poorly fitted or top-dose-only effect, or another doubt; inactive = no such curve, though single readings can be large; an effect the other way counts as inactive or inconclusive. Potency is the fitted concentration of half-maximal effect.

SMILES | ELG1 genotoxic | SMN2 splice up | Rab9 promoter act | NPC1 promoter act | FLuc counter
COc1ccc(S(=O)(=O)N2CCC(C(=O)Nc3ccc(Oc4ccccc4)cc3)CC2)cc1OC | nt | -43.9% | nt | nt | -0.4%
COC(=O)C[C@H](NC(=O)[C@H](C)NC(=O)[C@@H](NC(=O)OCc1ccccc1)C(C)C)C(=O)CF | nt | 26.0% | nt | nt | nt
Cc1cccc(OCC(=O)Nc2cccc(O)c2)c1 | 10µM* | 13.4% | 0.4% | -2.3% | 16.9µM*
c1ccc(-c2cccs2)nc1 | -2.4% | nt | -0.1% | 0.7% | 5.5%
Cc1cccc(C(=O)NC(=S)Nc2ccccc2C(F)(F)F)c1 | -1.3% | 2.0% | 11.8% | 17.3% | -19.0%
C=CCNC(=O)c1nc2ccccc2s1 | 6.9% | 19.1% | 14.4% | 14.5% | ?
CCc1c(-c2ccccc2)nc2sc3c(c2c1N)CCCC3 | -4.1% | nt | ? | 26.2% | 1.69µM*
Brc1ccc(-c2nc(-c3ccncc3)no2)cc1 | ? | nt | 3.16µM* | 2.24µM* | 2.39µM*
Oc1ccc(Nc2nc(-c3ccc4ccccc4c3)cs2)cc1 | ? | 25.1% | ? | ? | 1.07µM*
O=C(NC(=S)N1CCCC1)c1ccccc1F | -1.2% | nt | 0.8% | -1.4% | 7.3%
CC(NC(=O)CNC(=O)c1ccccc1Br)c1cccs1 (configuration not stated) | 0.6% | nt | -2.0% | -1.3% | -2.0%
CCOCC(=O)Nc1nc2ccc(OCC)cc2s1 | 8.2µM* | 11.2µM* | 1.26µM* | 2.51µM* | 8.49µM*
Cc1cc(NC(=O)c2cccnc2Cl)ccc1NC(=O)c1cc2ccccc2o1 | -21.3% | nt | -4.6% | -3.6% | -6.5%
CCN(CC)S(=O)(=O)c1ccc(N2CCOCC2)c(NC(=O)c2sccc2C)c1 | -2.6% | nt | nt | nt | nt
C[C@H](CO)N1C[C@H](C)[C@@H](CN(C)S(=O)(=O)c2ccccc2)Oc2ccc(NC(=O)CCN3CCOCC3)cc2C1=O | 5.9% | nt | nt | nt | nt
Cc1ccc(-c2cc(C(=O)NCc3ccccc3)c3c(-c4ccc(C)cc4)[nH]nc3n2)cc1 | nt | nt | nt | nt | 1.4%
CCOc1cc(C2NC(=O)NC2=O)ccc1O (configuration not stated) | 2.0% | nt | 0.2% | 2.4% | -1.9%
Cn1cnc(S(=O)(=O)N2CCC(C(=O)NCc3ccccc3Cl)CC2)c1 | nt | nt | nt | nt | -1.2%
C/C=C\C=C/C(=O)Nc1cccc(C2=NOC3(C2)C[C@@H](C(N)=O)N(C(=O)c2ccc(Cl)cc2)C3)c1 (some centres not stated) | 3.3% | nt | 9.1% | 2.6% | 15.1µM*
Clc1ccc(-n2ncc3c(NCc4cccnc4)ncnc32)cc1Cl | ? | nt | 1.12µM* | 0.501µM* | 1.07µM*
O=C1/C(=C\c2ccco2)CCC/C1=C\c1ccco1 | 14.6µM* | 17.8µM* | 3.16µM* | 3.98µM* | 4.78µM*
O=C(CN1CCCCC1)NC(=O)NC1CCCCC1 | 8.3% | nt | 19.3% | 1.6% | -5.7%
COC(=O)c1ccc2nc(NC(=O)C(C)(C)C)sc2c1 | ? | -91.0% | 0.282µM* | ? | 0.426µM*
Cc1ccc2nc(-c3cccc(NC(=O)c4ccco4)c3)[nH]c2c1 | 0.1% | 12.6µM* | ? | ? | 1.35µM*
Cc1cc(NC(C)c2ccccc2)n2ncc(-c3ccccc3)c2n1 (configuration not stated) | ? | nt | 3.98µM* | 2.51µM* | 12µM*
SMILES | ELG1 genotoxic | SMN2 splice up | Rab9 promoter act | NPC1 promoter act | FLuc counter
COc1ccc2c(c1)C(=O)CC(c1ccc3c(c1)OCCO3)O2 (configuration not stated) | 14.5% | nt | ? | ? | 21.3µM*
Cc1c2cnn(CC(=O)NCCCN3CC(C)CC(C)C3)c(=O)c2c(C)n1Cc1ccccc1Cl (configuration not stated) | -0.4% | nt | -1.2% | -4.6% | 1.4%
Cc1ccsc1/C=C/c1ccc2ccccc2n1 | ? | 0.891µM* | 2.24µM* | 2µM* | 1.69µM*
O=C1/C(=C/c2ccco2)Cc2ccccc21 | ? | -1.2% | 0.0% | -1.6% | 13.5µM*
c1cncc(CNc2nc(-c3cccnc3)nc3ccccc23)c1 | -9.6% | nt | -0.3% | 0.3% | 4.4%
Cc1onc(-c2ccccc2Cl)c1C(=O)OCC(=O)N1CCCCC1 | 0.2% | nt | nt | nt | nt
CCc1ccc(Sc2cc(C(=O)O)c3ccccc3n2)cc1 | nt | nt | nt | nt | 15.1µM*
